In the library only some 2.8% were active in any assay of this set; here they are far more common.
Pol eta inh = inhibitors of human DNA polymerase eta. 1.2% of 390,000 active. recombinant Pol eta, fluorescent DNA replication assay. AID 588591. Q9Y253. Potency, µM (highest dose often 114 µM), for inactives: top-dose activity change, negative = inhibition, hits mostly inhibitors; note: potency is the fitted concentration of half-maximal effect; % is set by controls: 0 for no effect and ±100 for the full control effect
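Fluorescent replication assay: 50 nM final substrate added after a 15 min room-temperature compound preincubation with 10 nM enzyme. Signal taken at 0 min and again at 10 min.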
Pol kappa inh = DNA polymerase kappa (human) inhibition; Q9UBT6; purified Pol kappa, fluorescent DNA synthesis assay, 10 min; Potency, µM (series often up to 107 µM), inactives show at the top dose activity, negative = inhibition, most hits filed as inhibitors; 0.53% of 400,000 active; note: potency is the fitted concentration of half-maximal effect; % is set by controls: 0 for no effect and ±100 for the full control effect
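Pol kappa 10 nM + cpd, 15 min RT; start w/ substrate 50 nM final; fluorescence kinetic read, 0 and 10 min. Neg ctrl: buffer, no enzyme.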
POLB inh = DNA polymerase beta (human) inhibition. P06746. Pol beta primer extension/strand displacement, fluorescence kinetic. Potency, µM (doses to about 114 µM), for inactives: at the top dose activity change, negative = inhibition, actives largely listed as inhibitors. 1.3% of 340,000 active; note: potency is the fitted concentration of half-maximal effect; % is set by controls: 0 for no effect and ±100 for the full control effect
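Kinetic readout of DNA synthesis with strand displacement by Pol beta. Compound and 10 nM enzyme sit 15 min at room temperature; 50 nM substrate starts the reaction, read immediately and at 10 min.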
Pol iota inh = blocks human DNA polymerase iota activity; Q9UNA4; Pol iota fluorescent replication assay, 10 min; Potency, µM (highest dose often 115 µM), without a hit: top-dose activity, negative = inhibition, most hits filed as inhibitors; 1% of 390,000 active; AID 588590; note: potency is the fitted concentration of half-maximal effect
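Pol iota at 10 nM preincubated 15 min with compounds at room temperature; reaction started with fluorescent substrate, 50 nM final. Fluorescence read kinetically at 0 and 10 min; buffer-only wells as negative control.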
WRN helicase inh = blocks human WRN helicase | Q14191 | WRN helicase unwinding, fluorescent forked duplex, kinetic | Potency, µM (doses to about 114 µM), without a hit: top-dose activity change, negative = inhibition, most hits filed as inhibitors | 0.46% of 360,000 active | AID 651768; note: potency is the fitted concentration of half-maximal effect; % is set by controls: 0 for no effect and ±100 for the full control effect; nearly all actives have a fitted effect of over 55% in size
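Fluorescence dequenching readout, ex 525 nm/em 598 nm, kinetic mode: forked duplex DNA (100 nM final) with adjacent fluorophore and quencher unwound by WRN (20 nM final) with 2 mM ATP. Compound preincubation 15 min, room temperature.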
PI5P4K alpha inh = PI5P4K alpha (human) kinase inhibition; PI5P4Kalpha enzyme, ADP-Glo luminescence, 60 min; stronger effect = lower value; 1.2% of 330,000 active; AID 652105; max response, %; active = max response of -50% or lower; inconclusive = between -30% and -50%; inactive = -30% or higher; note: value at the top dose of about 77 µM; % is set by controls: 0 for no effect and ±100 for the full control effect
Target sequence (P48426 whole entry, looked up): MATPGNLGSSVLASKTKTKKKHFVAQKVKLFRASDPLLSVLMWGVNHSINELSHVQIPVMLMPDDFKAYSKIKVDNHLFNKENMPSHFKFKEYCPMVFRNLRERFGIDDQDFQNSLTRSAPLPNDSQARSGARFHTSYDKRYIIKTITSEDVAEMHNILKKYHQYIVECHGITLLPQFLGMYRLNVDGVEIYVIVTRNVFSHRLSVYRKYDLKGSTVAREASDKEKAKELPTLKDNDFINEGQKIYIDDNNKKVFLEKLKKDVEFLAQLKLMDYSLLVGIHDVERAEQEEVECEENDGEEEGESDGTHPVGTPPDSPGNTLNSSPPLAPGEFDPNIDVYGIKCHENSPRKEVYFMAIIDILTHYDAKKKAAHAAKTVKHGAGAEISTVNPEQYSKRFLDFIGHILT
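Luminescence from ADP-Glo served as readout of PI5P4Kalpha activity in a qHTS format. Reaction: enzyme, substrate, compound, ATP at 5 microM final, 60 min at RT.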
Starred values were filed as active, the others as inactive; ? = inconclusive; · = no result shown; [ ] = remark or other dose. Unless noted, calls come from the whole dose curve; as a rule, active = well fitted curve in the direction sought with a large enough effect; inconclusive = small, poorly fitted or top-dose-only effect, or another doubt; inactive = no such curve, though single readings can be large; an effect the other way counts as inactive or inconclusive.

SMILES	Pol eta inh	Pol kappa inh	POLB inh	Pol iota inh	WRN helicase inh	PI5P4K alpha inh
COc1ccc(C(NC(=O)C2CCN(Cc3ccc(Oc4ccccc4)cc3)CC2)c2ccccn2)cc1 (stereo unspecified)	·	·	·	·	-5.6%	-0.8
O=C(COc1ccccc1[N+](=O)[O-])Nc1cccc(S(=O)(=O)NC2=NCCCCC2)c1	20µM*	-33.5%	·	79.4µM*	-28.8%	-24.2
CCCCCC(=O)Nc1cc(S(=O)(=O)N2CCCCC2)ccc1N1CCCCC1	-20.4%	-12.4%	·	38.4%	-0.5%	0.9
O=[N+]([O-])c1ccc(-c2ccc(/C=N/c3c(-c4ccco4)nc4ccccn34)o2)cc1	-16.2%	-7.8%	3.8%	-18.3%	-7.1%	·
Cn1nnnc1SCC1=C(C(=O)O)N2C(=O)[C@@H](NC(=O)[C@@H](O)c3ccccc3)[C@@H]2SC1	·	-15.8%[12 µM]	·	·	·	·
CCOc1cc(/C=N/N=C(N)N)ccc1OCc1ccc(Cl)cc1	-16.4%	6.5%	79.4µM*	12.9%	-1.8%	-5.7
N#Cc1cccc2c1-c1ccccc1/C2=N/NC(N)=S	?	-9.6%	0.7%	20µM*	-15.9%	-17.1
O=S(=O)(Nc1nc2ccccc2nc1Nc1ccc2c(c1)OCCO2)c1cccs1	?	-42.3%	17.8µM*	?	?	·
C/C(=N\Nc1ccc(Cl)c(C(=O)O)c1)c1ccc2c(c1)OCO2	?	?	?	46.1%	-24.8%	-22.5
COc1ccc(OC)c(N2C(=O)c3cccnc3C2=O)c1	-6.9%	5.8%	13.1%	28.9%	-6.4%	0.9
O=C1/C(=C\c2ccc(O)c(O)c2)Oc2c1ccc(O[C@@H]1O[C@H](CO)[C@@H](O)[C@H](O)[C@H]1O)c2O	·	31.6µM*	·	22.4µM*	·	·
Cc1ccc(O)c(C2=Nc3ccccc3N=C(c3cccc(F)c3)C2)c1	·	-39.9%	29.7%	89.1µM*	·	·
Fc1ccc2[nH]c3c(N4CCc5ccccc5C4)ncnc3c2c1	-16.6%	-10.9%	14.1µM*	-13.7%	-25.1%	0.1
COc1ccccc1OC(=O)CCc1nc2ccccc2s1	?	?	?	15.8µM*	-6.2%	?
CCN(C(=O)CSc1nnc(-c2cc(OC)c(OC)c(OC)c2)o1)c1ccccc1	1.5%	?	10µM*	?	·	·
Cc1ccc2oc(-c3cccc(NC(=S)NC(=O)c4cccs4)c3)nc2c1	2.0%	3.5%	-9.9%	32.0%	7.5%	-5.1
COC(=O)c1cc(NC(=O)c2c(F)c(F)c(F)c(F)c2F)cc(C(=O)OC)c1	-25.2%	-3.6%	11.4%	13.6%	-0.1%	11.7
Cc1cc(O)c(C(=O)/C=C/c2ccccc2)c(=O)o1	-14.8%	-15.0%	14.5%	?	-29.2%	-50.5*
COc1cc(C2Nc3cccc4cccc(c34)N2)ccc1OC(C)=O	14.1µM*	-19.5%	-21.5%	?	-29.7%	?
Cc1cc(C)cc(NC(=O)CSc2nc3c(c(=O)[nH]2)CN(Cc2ccc(F)cc2)CC3)c1	-17.7%	-10.4%	-1.2%	47.4%	-25.5%	-6.4
CCCC1=Nc2cc(C(=O)NC(C)c3ccccc3)ccc2Sc2ccc(C)cc21 (stereo unspecified)	-10.2%	?	-14.2%	89.1µM*	·	·
O=Cc1cccn1-c1cccc([N+](=O)[O-])c1	7.0%	-1.7%	?	13.2%	2.4%	?
COc1ccc(N2C[C@H](CSC)[C@@H](CC(=O)Nc3ccccc3)C2=O)cc1	-13.7%	·	·	·	-3.7%	2.2
O=S1(=O)CC(N2CCCC2)CN1Cc1cn(Cc2ccccc2)nn1 (stereo unspecified)	·	·	·	·	7.9%	-0.3
O=C1NC[C@@H](Cc2ccc(O)cc2)N(CCc2cc(C(F)(F)F)cc(C(F)(F)F)c2)C1=O	·	·	·	·	-6.3%	-68.3*
SMILES	Pol eta inh	Pol kappa inh	POLB inh	Pol iota inh	WRN helicase inh	PI5P4K alpha inh
O=C(NCCO)c1ccc2nc(-c3ccco3)c(-c3ccco3)nc2c1	3.55µM*	25.1µM*	50.1µM*	2.51µM*	11.2µM*	-16.1
Oc1ccc(NCc2cccs2)cc1	-18.2%	-12.1%	43.2%	31.6µM*	-27.0%	1.0
Cc1ccc(CNS(=O)(=O)c2ccc(C)s2)cc1	-0.5%	4.5%	11.6%	15.6%	4.0%	3.3
O=C(N/N=C/c1ccc2c(c1)OCO2)c1cc(-c2ccco2)nc2ccccc12	?	?	·	3.16µM*	-6.2%[11.6 µM]	-54.8*
COc1ccccc1C(=O)NC1(C(F)(F)F)NC(=O)N(CCc2ccccc2)C1=O (stereo unspecified)	-8.3%	-9.1%	4.0%	79.4µM*	·	·
COc1ccc(NC(=O)CN(C)C(=O)CCC(=O)c2ccc(C)cc2)cc1	-12.9%	-2.8%	·	-3.3%	3.4%	-20.4
CC(C)CC(NC(=O)OC(C)(C)C)c1cn([C@@H](Cc2ccc(O)cc2)C(=O)N2CCN(C(=O)OC(C)(C)C)CC2)nn1 (stereo partly specified)	-22.3%	-7.4%	35.5µM*	14.8%	-6.2%	0.0
O=C(NCCN1CCC(n2c(=O)[nH]c3ccccc32)CC1)c1ccc(F)c(F)c1	·	·	·	·	-0.1%	-2.7
COc1cc(NC(=O)c2cccnc2SC)cc(OC)c1OC	-10.7%	-0.2%	-4.6%	40.0%	3.8%	-4.4
O=C(COC(=O)/C=C/c1ccccc1Cl)NC1CC1	-16.5%	·	·	·	-2.0%	-16.7
NC1=C(Cl)C(=O)c2ccccc2C1=O	-6.7%	-16.2%	·	-6.3%	-7.1%	-55.7*
COc1cc2nc(N3CCCCC3)nc(NC(C)C)c2cc1OC	·	-21.4%	·	30.7%	·	·
CCC(C(=O)NC1C(=O)N2C(C(=O)O)=C(CSc3nnc(C)s3)CSC12)c1ccccc1 (stereo unspecified)	?	-28.9%	·	-27.0%	-10.5%	-8.2
C=CCN(CC=C)Cc1cc(=O)oc2cc(C)cc(C)c12	·	·	·	·	-8.6%	-0.2
CCOC(=O)C1=C(CSc2nc(CC)c(C)cc2C#N)OC(N)=C(C#N)C1c1ccc(OC)cc1 (stereo unspecified)	-23.3%	-11.3%	0.6%	?	-18.5%	-13.4
O=c1[nH]nc(-c2cc(-c3ccccc3)nc3ccccc23)o1	-10.9%	·	·	·	-6.5%	4.2
CCOC(=O)C1CCN(C(=O)Nc2ccc3c(c2)nc(C)n3C)CC1	-6.2%	-1.7%	-1.7%	15.8%	-0.3%	·
C=CCn1c(SCC(=O)Nc2ccc(C(=O)O)cc2)nc2scc(-c3ccccc3)c2c1=O	-14.8%	-8.3%	·	-18.5%	-16.3%	-91.6*
